{"source": "PubChem BioAssay (Tox21)", "note": "Unmarked numbers belong to inactive results. Records with an inconclusive call do not appear. Calls of active or inactive are those of the source. Unless noted, calls follow the shape of the dose curve; as a rule, active = well fitted curve in the direction sought with a large enough effect in the repeat runs; inconclusive = weak or mixed curves; inactive = flat fitted curve, though single readings scatter. % is scaled to controls: 0 for no effect and ±100 for the full control effect."}
{"system": "not listed separately", "experiment": "qHTS assay to test for compound auto fluorescence at 460 nm (blue) in HepG2 cells (AID 720687)", "settings": "autofluorescence 405/460 nm, 1 h; series mostly up to 91.3 µM; fluorescence, % of fluorescent control: at the top concentration", "summary_of_the_method": "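Blue-channel autofluorescence (Ex/Em 405/460 nm, triamterene-equivalent) was measured after 1 hr compound exposure at 37 C, 5% CO2. Cells were HepG2, plated overnight at 37 C in MEM plus 10% FBS.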"}
{"smiles": "C[C@H]1c2cccc(O)c2C(O)=C2C(=O)[C@]3(O)C(O)=C(C(N)=O)C(=O)[C@@H](N(C)C)[C@@H]3[C@@H](O)[C@@H]21", "fluorescence, % of fluorescent control": "2.41% [at 46 µM]"}
{"smiles": "NNC(=O)CP(=O)(c1ccccc1)c1ccccc1", "fluorescence, % of fluorescent control": "-0.0749% [at 46 µM]"}
{"smiles": "CN(C)CCN1C(=O)c2ccccc2N(C)c2ccccc21", "fluorescence, % of fluorescent control": "-0.0763% [at 46 µM]"}
{"smiles": "C[C@]1(Cn2ccnn2)[C@H](C(=O)O)N2C(=O)C[C@H]2S1(=O)=O", "fluorescence, % of fluorescent control": "0.11% [at 46 µM]"}
{"smiles": "c1ccc(C[n+]2cccc3ccccc32)cc1", "fluorescence, % of fluorescent control": "1.11%"}
{"smiles": "CC1CC(OC(=O)C(O)c2ccccc2)CC(C)(C)N1C", "note": "(centres undefined)", "Potency": "inactive"}
{"smiles": "COc1ccccc1N1CCN(CC(O)COc2cccc3ccccc23)CC1", "note": "(centres undefined)", "fluorescence, % of fluorescent control": "0.0426% [at 46 µM]"}
{"smiles": "CN1C(=O)OC(C)(C)C1=O", "Potency": "inactive"}
{"smiles": "CC1=C(CC=O)C(C)(C)CCC1", "fluorescence, % of fluorescent control": "-0.126%"}
{"target": "Glucocorticoid receptor (Homo sapiens) (UniProt P04150)", "sequence (P04150 whole entry, looked up)": "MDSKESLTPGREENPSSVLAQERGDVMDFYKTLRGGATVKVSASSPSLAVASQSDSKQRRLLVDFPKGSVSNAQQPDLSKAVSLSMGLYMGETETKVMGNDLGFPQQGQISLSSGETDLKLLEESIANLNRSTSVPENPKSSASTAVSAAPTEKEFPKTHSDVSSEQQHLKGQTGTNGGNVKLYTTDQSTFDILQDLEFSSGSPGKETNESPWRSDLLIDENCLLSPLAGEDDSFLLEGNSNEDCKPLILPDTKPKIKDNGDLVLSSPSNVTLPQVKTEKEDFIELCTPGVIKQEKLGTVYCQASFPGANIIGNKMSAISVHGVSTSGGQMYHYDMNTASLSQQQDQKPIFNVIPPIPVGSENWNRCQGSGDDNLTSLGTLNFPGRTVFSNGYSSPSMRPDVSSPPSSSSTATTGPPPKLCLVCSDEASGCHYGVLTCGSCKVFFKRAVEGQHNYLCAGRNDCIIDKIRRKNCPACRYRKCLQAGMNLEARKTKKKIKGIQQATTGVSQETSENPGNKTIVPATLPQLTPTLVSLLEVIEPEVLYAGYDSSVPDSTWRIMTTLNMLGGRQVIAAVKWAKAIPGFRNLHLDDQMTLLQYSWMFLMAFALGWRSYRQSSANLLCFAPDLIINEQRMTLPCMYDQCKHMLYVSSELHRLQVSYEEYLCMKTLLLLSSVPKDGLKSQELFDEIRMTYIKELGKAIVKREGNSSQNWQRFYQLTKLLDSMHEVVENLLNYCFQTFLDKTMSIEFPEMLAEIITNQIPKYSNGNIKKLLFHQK", "experiment": "qHTS assay to identify small molecule agonists of the glucocorticoid receptor (GR) signaling pathway (AID 720691; active = well fitted activation curve with a large enough effect in the signal ratio in the repeat runs, not every such curve was filed as active; the % refers to the signal ratio)", "settings": "GR-bla HeLa, beta-lactamase reporter ratio, 18 h; series mostly up to 62.4 µM; activation: at the top concentration", "summary_of_the_method": "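A HeLa cervical cancer line expressing GR and a glucocorticoid response element-driven beta-lactamase gene is treated with compounds for 18 h; LiveBLAzer B/G FRET substrate is then applied and fluorescence read.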"}
{"smiles": "CC(C)c1nc(CN(C)C(=O)N[C@H](C(=O)N[C@@H](Cc2ccccc2)C[C@H](O)[C@H](Cc2ccccc2)NC(=O)OCc2cncs2)C(C)C)cs1", "Potency": "inactive"}
{"smiles": "CN1CCCC(n2nc(Cc3ccc(Cl)cc3)c3ccccc3c2=O)CC1", "note": "(centres undefined)", "activation": "-3.59%"}
{"smiles": "O=C(O)CCCCCCCCCCCBr", "activation": "2.63%"}
{"smiles": "CCCCN1CCCC1C(=O)Nc1c(C)cc(C)cc1C", "note": "(centres undefined)", "activation": "-2%"}
{"smiles": "Cc1ccccc1N=C(N)Nc1ccccc1C", "activation": "-0.868%"}
{"smiles": "CCOc1ccccc1O[C@H](c1ccccc1)[C@H]1CNCCO1", "activation": "0.0514%"}
{"smiles": "CCOC(=O)c1ccc(C#Cc2ccc3c(c2)C(C)(C)CCS3)nc1", "activation": "3.96%"}
{"smiles": "C=C/C(C)=C/C/C=C(\\C)CCC=C(C)C", "activation": "-3.5%"}
{"smiles": "Oc1cc2c(cc1O)[C@H]1c3ccc(O)c(O)c3OC[C@@]1(O)C2", "activation": "-5.81% [at 79.2 µM]"}
{"smiles": "CN(C)CCC=C1c2ccccc2C=Cc2ccccc21", "activation": "0.678%"}
{"smiles": "CN(C(=O)CN(CCO)CC(=O)N(C)C(C)(C)Cc1ccccc1)C(C)(C)Cc1ccccc1", "activation": "-0.921% [at 29.2 µM]"}
{"smiles": "CC(=O)c1ccc([N+](=O)[O-])cc1", "activation": "-3.48%"}
{"smiles": "COc1ccccc1NC(=O)c1cc2ccccc2cc1O", "activation": "-7.25%"}
{"smiles": "O=C(O)c1cccc(-c2noc(-c3ccccc3F)n2)c1", "activation": "-3.34%"}
{"smiles": "C[C@H]1c2cccc(O)c2C(O)=C2C(=O)[C@]3(O)C(O)=C(C(N)=O)C(=O)[C@@H](N(C)C)[C@@H]3[C@@H](O)[C@@H]21", "activation": "-4.76%"}
{"smiles": "NNC(=O)CP(=O)(c1ccccc1)c1ccccc1", "activation": "-1.35%"}
{"smiles": "c1ccc(C[n+]2cccc3ccccc32)cc1", "activation": "1.53%"}
{"smiles": "CC1CC(OC(=O)C(O)c2ccccc2)CC(C)(C)N1C", "note": "(centres undefined)", "Potency": "inactive"}
{"smiles": "CN1C(=O)OC(C)(C)C1=O", "Potency": "inactive"}
{"target": "Glucocorticoid receptor (Homo sapiens) (UniProt P04150)", "experiment": "qHTS assay to identify small molecule antagonists of the glucocorticoid receptor (GR) signaling pathway (AID 720692; active = well fitted inhibition curve with a large enough effect in the signal ratio in the repeat runs, not every such curve was filed as active; the % refers to the signal ratio; also: potency is read from the fitted curve at half-maximal effect)", "settings": "GR-bla HeLa, beta-lactamase FRET ratio, dexamethasone-stimulated, 18 h; series mostly up to 58.5 µM; activity change, negative = inhibition: at the top concentration", "summary_of_the_method": "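GRE-bla HeLa line, dex-stimulated (5 nM final). Compound exposure 18 h, 37 C. Beta-lactamase FRET read after 2 h RT substrate.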"}
{"smiles": "CN1CCCC(n2nc(Cc3ccc(Cl)cc3)c3ccccc3c2=O)CC1", "note": "(centres undefined)", "activity change, negative = inhibition": "9.26%"}
{"smiles": "O=C(O)CCCCCCCCCCCBr", "activity change, negative = inhibition": "-18.1%"}
{"smiles": "CCCCN1CCCC1C(=O)Nc1c(C)cc(C)cc1C", "note": "(centres undefined)", "activity change, negative = inhibition": "-1.69%"}
{"smiles": "CCOc1ccccc1O[C@H](c1ccccc1)[C@H]1CNCCO1", "activity change, negative = inhibition": "10%"}
{"smiles": "C=C/C(C)=C/C/C=C(\\C)CCC=C(C)C", "Potency": "38.9 µM (active)"}
{"smiles": "CCOC(=O)C1=C(C)NC(C)=C(C(=O)OC)C1c1cccc(Cl)c1Cl", "note": "(centres undefined)", "Potency": "10.7 µM (active)"}
{"smiles": "CN(C(=O)CN(CCO)CC(=O)N(C)C(C)(C)Cc1ccccc1)C(C)(C)Cc1ccccc1", "activity change, negative = inhibition": "10.8% [at 27 µM]"}
{"smiles": "CCCCCCCCCCCCCCN(CCO)CCO", "Potency": "19.5 µM (active)"}
{"smiles": "CC1=C(Br)C(=O)C(Br)=C/C1=C(/c1ccccc1S(=O)(=O)O)c1cc(Br)c(O)c(Br)c1C", "activity change, negative = inhibition": "-19.1%"}
{"smiles": "COc1ccccc1NC(=O)c1cc2ccccc2cc1O", "Potency": "38.9 µM (active)"}
{"smiles": "O=C(O)c1cccc(-c2noc(-c3ccccc3F)n2)c1", "activity change, negative = inhibition": "6.95%"}
{"smiles": "OCCN1CCN(CCCN2c3ccccc3Sc3ccc(Cl)cc32)CC1", "activity change, negative = inhibition": "-1.51% [at 27 µM]"}
{"smiles": "NNC(=O)CP(=O)(c1ccccc1)c1ccccc1", "activity change, negative = inhibition": "-14.4%"}
{"smiles": "c1ccc(C[n+]2cccc3ccccc32)cc1", "activity change, negative = inhibition": "-25.1%"}
{"smiles": "CC1CC(OC(=O)C(O)c2ccccc2)CC(C)(C)N1C", "note": "(centres undefined)", "Potency": "inactive"}
{"smiles": "CN1C(=O)OC(C)(C)C1=O", "Potency": "inactive"}
